# Several values for one entry are separate records, joined by “and”; a condition that tells them apart may be missing. Equal entries are not always repeated. Inconclusive results are not listed. A call without a number means that no potency is given here. Activity calls are given as the source filed them. Calls come from the whole dose curve; as a rule, active = well fitted inhibition curve with a large enough effect in the repeat runs; inconclusive = weak or mixed curves; inactive = no such curve, though single readings can be large or run the other way.
# Experiment: qHTS assay to identify small molecule antagonists of the thyroid receptor (TR) signaling pathway (AID 743065); note: nearly all actives have a fitted effect of over 55% in size
# Details: GH3.TRE-Luc, T3-stimulated luciferase inhibition, 23.5 h; series mostly up to 70.3 µM
# Text: U.S. Tox21 Program National Center for Advancing Translational Sciences [NCATS] NIH Chemical Genomics Center [NCGC] U.S. Environmental Protection Agency [EPA] National Institutes of Environmental Health Sciences [NIEHS] National Toxicology Program [NTP] U.S. Food and Drug Administration [FDA] Tox21 Assay Overview: Thyroid receptor (TR), a nuclear hormone receptor, plays an important role in development, proliferation, differentiation, metabolism, brain function, and cardiovascular system. […] To profile the Tox21 10K compound library in TR signaling, a cell-based GH3-TRE-Luc assay (GH3.TRE-Luc cell line, developed by the laboratory of Dr. Albertinka J. Murk, Wageningen University) was used to measure the inhibition of TR. GH3 (rat pituitary tumor) cells stably expressing a TR activity sensor consisting of two TR response elements and a luciferase reporter gene.
# Tox21 Assay Protocol Summary: GH3.TRE-Luc cells were dispensed at 1500 cells/4 uL/well into 1536-well white solid bottom plates using a Multidrop Combi dispenser (Thermo Fisher Scientific Inc., Waltham, MA). After the assay plates were incubated at 37 C for 4 hours, 23 nL of library compound or DMSO controls was transferred to the assay plates by a pintool station (Kalypsys, San Diego, CA), followed by addition of 1 ul of T3 (1 nM, final concentration in the wells) to stimulate TR transactivation. The assay plates were incubated at 37 C for 23.5 h, and then 1 uL of CellTiter-Fluor reagent (Promega, Madision, WI) of measuring cytotoxicity was added to each well using a Bioraptr Flying Reagent Dispenser (FRD) workstation (Beckman Coulter, Indianapolis, IN, USA). The plates were incubated at 37 C and 5% CO2 for additional 30 min, and fluorescence intensity was measured by a ViewLux plate reader (PerkinElmer, Shelton, CT). For measuring luciferase reporter gene activity, 4 uL of ONE-Glo Luciferase Assay reagent (Promega) was added to each well using a Bioraptr FRD (Beckman Coulter), followed by 30 min incubation at room temperature. The luminescence intensity of plates was recorded by a ViewLux plate reader (PerkinElmer, Shelton, CT).
# Potency is the fitted concentration of half-maximal effect.
row,SMILES,Potency
1,Nc1nc(=S)[nH][nH]1,inactive
2,ClCc1ccccc1,inactive
3,CCOP(=O)(OCC)Oc1ccc([N+](=O)[O-])cc1,inactive
4,OC(c1ccc(Cl)cc1)(c1ccc(Cl)cc1)c1cccnc1,54.5 µM (active)
5,CCCC(=O)Cl,inactive
6,C[N+](C)(C)CCCl,inactive
7,NCCCNCCCN,62.1 µM (active)
8,CC(C)(C)c1cc([N+](=O)[O-])cc([N+](=O)[O-])c1O,3.43 µM (active)
9,O=C(O)c1ccccc1C(=O)Nc1cccc2ccccc12,inactive
10,CN(N=O)c1ccc([N+](=O)[O-])cc1,inactive
11,O=C(O)C(F)(F)C(F)(F)C(F)(F)C(F)(F)C(F)(F)C(F)(F)C(F)(F)C(F)(F)C(F)(F)C(F)(F)F,inactive
12,C/C(=C\c1ccccc1)[N+](=O)[O-],6.86 µM (active)
13,O=C(NC(=O)c1c(F)cccc1F)Nc1cc(Cl)c(Oc2ncc(C(F)(F)F)cc2Cl)c(Cl)c1,8.27 µM (active)
14,CCOP(=S)(OCC)SCn1nnc2ccccc2c1=O,61.1 µM (active)
15,COc1nn(CSP(=S)(OC)OC)c(=O)s1,68.6 µM (active)
16,C=CCCl,inactive
17,C#CCOC(C(=O)OCCN(C)C)(c1ccccc1)c1ccccc1,inactive
18,COP(=O)(OC)O/C(=C/Cl)c1cc(Cl)c(Cl)cc1Cl,28.8 µM (active)
19,Brc1ccccc1,inactive
20,[CH3][Sn]([CH3])([Cl])[Cl],55.4 µM (active) and 68.6 µM (active)

row,SMILES,Potency
1,N#C/C(N)=C(/N)C#N,inactive
2,CCBr,inactive
3,C=CC[C@]1(O)CC[C@H]2[C@@H]3CCC4=CC(=O)CCC4=C3C=C[C@@]21C,10.6 µM (active)
4,Cc1ccc2ccccc2c1,inactive
5,C=C(C#N)CCC#N,inactive
6,Clc1cccc2ccccc12,inactive
7,Oc1ccc(Cl)c(Cl)c1Cl,inactive
8,CCOP(O)OCC,inactive
9,O=NN1CCNCC1,inactive
10,CCN(C)N=O,inactive
11,CC(=O)C(C)(C)C,inactive
12,Cc1ccc(N)cc1C,inactive
13,Cc1ccc(-c2c(Cl)nc(C#N)n2S(=O)(=O)N(C)C)cc1,13.7 µM (active)
14,CCOC(=O)COc1cc(-c2nn(C)c(OC(F)F)c2Cl)c(F)cc1Cl,inactive
15,C=CC(=O)OC,inactive
16,CCCCCCC#N,inactive
17,C/C=C/C=O,inactive
18,C=CC(=O)OCC(C)O (stereo not given),inactive
19,O=[N+]([O-])c1ccc(F)c([N+](=O)[O-])c1,61.7 µM (active)
20,O=C(NC(=O)c1c(F)cccc1F)Nc1ccc(OC(F)(F)C(F)OC(F)(F)F)c(Cl)c1 (stereo not given),inactive
